Shn3 inh set2 – Schnurri-3 reporter inhibition in Clone20 osteoblasts. Clone20 osteoblast Shn3 3'UTR firefly luciferase, 24 h. inhibition, % at 12.5 µM. 360,000 compounds, 0.52% hits. AID 588674;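 active = mean inhibition of at least 75% with every replicate also reaching 75%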;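 also: 0% = median of neutral control wells and 100% = pilot-screen positive control compound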
MITF TRPM1 inh – inhibitors of MITF-driven TRPM1 promoter in melanoma cells | inhibition, % at 12.5 µM | 330,000 compounds, 0.83% hits | SK-MEL-5 TRPM1 promoter luciferase, 24 h | AID 488899;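 active = mean inhibition across replicates of 60% or more, whatever share of single replicates reaches that level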
EBV LMP1 NFkB – Epstein-Barr LMP1 NF-kappaB reporter inhibition. 350,000 compounds, 0.69% hits. LMP1-induced NF-kappaB luciferase reporter cells, luminescence. inhibition, % at 12.5 µM; in the data active = inhibition above about 41%;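 also: 0% = neutral control wells and 100% = reference inhibitor control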
KKLEB cytotox – CF airway cell cytotoxicity counter-screen; 360,000 compounds, 0.36% hits; activity change (cytotoxicity), % at 5 µM; KKLEB CF airway cells viability, ATPlite luminescence, overnight; active compounds read low; cells stimulated with P. aeruginosa culture filtrate;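 active = corrected activity change at or below -50% at 5 µM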
Peg3 promoter – reduces Peg3 promoter-driven luciferase expression in HeLa. 360,000 compounds, 1.7% hits. AID 588405. inhibition, % at 20 µM. HeLa PEG-Prom luciferase reporter, luminescence, overnight;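 active = inhibition of at least 50% at 20 µM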
CF NFkB block – cystic fibrosis NF-kB activation inhibition; KKLEB NF-kB-GFP reporter, PAF-induced, GFP fluorescence overnight; inhibition, % at 5 µM; 360,000 compounds, 0.86% hits; AID 588850;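 active = at least 50% inhibition at 5 µM, scaled per plate between neutral and stimulator controls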;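 also: PAF is a Pseudomonas aeruginosa culture filtrate used as stimulus; plate controls were PAF-stimulated DMSO wells for no effect and unstimulated DMSO wells for full effect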
The depositor's hits bear a star; . = not tested or not shown. Most compounds without a hit are left out; they make up all but 2.9% or so of the library.

SMILES	Shn3 inh set2	MITF TRPM1 inh	EBV LMP1 NFkB	KKLEB cytotox	Peg3 promoter	CF NFkB block
CC(CCCC(C)(C)O)NC(=O)c1cc(COc2ccc3ncccc3c2)on1 (centres undefined)	90*	11	10	-6	7	17
Cc1c(C(C)C)c(=O)n(-c2ccc(S(=O)(=O)NCc3ccccc3)cc2)n1C	83*	22	13	0	18	1
COc1cc2c(cc1OC)C1CC(=O)C(CC(C)C)CN1CC2 (centres undefined)	4	-1	-5	7	17	-6
CC(C)N=c1scc(-c2cccs2)n1/N=C/c1ccc(O)c(O)c1O	88*	-2	-22	-2	-79	-23
CCOC(=O)Cc1csc(N/N=C\c2ccc(N(C)C)cc2)n1	7	-12	81*	9	-76	-5
Cc1cc(C)c2nc3sc(C(=O)N4CCOCC4)c(N)c3cc2c1	7	46	51*	-18	-155	39
COc1cc(-c2cnc3c(NC=O)cc(-c4ccccc4)cn23)cc(OC)c1OC	-2	.	.	-9	10	43
O=C(Nc1ccc(C(F)(F)F)cc1)c1cc(-c2cccnc2)nc2ccc(Br)cc12	34	2	-10	-14	42	0
COC(=O)c1ccc(CNc2ccc(C(C)=O)cc2)cc1	-3	.	.	17	-30	-43
CC1Oc2ccc(C#N)cc2N(Cc2cccc(F)c2)C1=O (centres undefined)	-16	.	.	-8	13	15
Cc1cccc(-c2nnn3c2nc(NCCc2ccc(S(N)(=O)=O)cc2)c2ccccc23)c1	35	17	9	-52*	4	36
COCC(=O)NCCc1nc2ccccc2[nH]1	-18	.	-1	2	-7	0
O=C(NCCOc1ccccc1)c1ccc2c(c1)OCO2	-4	59	66*	-4	41	1
FC(F)(F)c1cc(-c2ccccc2)nc(N2CCCCCC2)n1	-3	3	-5	11	12	2
Cc1onc(-c2c(F)cccc2Cl)c1C(=O)Nc1sc2c(c1C(N)=O)CCC2	36	13	3	-4	52*	-6
CCCCCn1ccc(=N)cc1	32	20	13	2	12	17
COc1ccc(CNC(=O)CC[C@H]2O[C@@H](n3cc(C)c(=O)[nH]c3=O)C[C@@H]2O)cc1	6	.	.	11	-2	2
O=C(NC1c2ccccc2Oc2ccccc21)c1ccc([N+](=O)[O-])cc1	-12	-4	-4	6	10	-2
CC(C)Cc1ccc(C(C)CC2=CCC(CN(C)C)C2=O)cc1 (centres undefined)	2	42	-10	2	101*	-9
Cc1ccc(C(=O)N/C(=C\c2ccc(-c3ccccc3[N+](=O)[O-])o2)C(=O)NCCCN(C)C)cc1	12	70*	7	1	-34	8
C#CCN(C[C@@H]1[C@@H](OC(=O)NCCCCCC)[C@@H](OC(=O)NCCCCCC)Cn2c(=O)ccc(=O)n21)S(=O)(=O)c1ccc(C)cc1	81	.	90*	-89*	98*	87*
Cc1ccc(NC(=O)COC(=O)C2CCN(c3ccc(C(F)(F)F)cn3)CC2)cc1C	-5	-6	-2	-10	-3	7
Cc1ccc(S(=O)(=O)N(C)CC(=O)Nc2cccnc2)cc1	3	7	0	-3	-1	30
CC(C)C(CCNCc1ccccn1)c1ccc(Cl)cc1 (centres undefined)	15	3	-1	18	-5	4
Cc1ccn2c(=O)c(NC(=O)c3ccc4c(c3)OCO4)c(C)nc2c1	-10	.	-1	-2	-4	-5
SMILES	Shn3 inh set2	MITF TRPM1 inh	EBV LMP1 NFkB	KKLEB cytotox	Peg3 promoter	CF NFkB block
Cc1ccc(C)c(N2CCN(C(=O)c3ccc4nc(-c5ccco5)c(-c5ccco5)nc4c3)CC2)c1	-18	-2	9	-22	34	30
CCS(=O)(=O)c1ncc(Cl)c(C(=O)Nc2ccc(C)cc2)n1	82	70*	-48	-86*	101*	92*
CN(C)c1ccc(C(=O)/C=C/c2ccco2)cc1	-131	-44	-28	-28	-246	15
COc1ccc(/C=C2\SC(=S)N(CCC(=O)Nc3ccc(C(=O)O)cc3)C2=O)cc1	-16	-13	-2	-2	-1	6
Cc1ccc(Sc2ncnc(N)c2[N+](=O)[O-])cc1	-24	0	9	1	-1	34
CCCC[C@@H](CNC)NC[C@H](NCCCCC1CCCCC1)C(C)C	-2	78*	-7	-11	104*	23
Cc1ccccc1-n1nnnc1Sc1nnnn1-c1ccccc1	1	78*	55*	-69*	109*	78*
COc1ccc(N2C(=O)CC(Cc3ccccc3)C2=O)cc1 (centres undefined)	-5	-7	-1	-6	-6	5
O=C(CCl)N(CCc1ccccc1)CCc1ccccc1	-6	0	-7	-50*	27	66*
COc1ccc(N(C)S(=O)(=O)c2cccc(C(=O)NC3CCCCC3C)c2)cc1 (centres undefined)	-6	12	4	-13	102*	7
CC(C)(C)NC(=O)CN(C(=O)CCC(=O)Nc1nccs1)c1ccccc1F	-1	.	0	-15	13	12
O=C(CSc1nc2ncc(Cl)cc2[nH]1)N1CCOCC1	86*	-4	-4	0	-2	-3
CC(=O)N1c2ccc(S(=O)(=O)N3CCC(C(=O)Nc4cccc(F)c4)CC3)cc2CC1C (centres undefined)	86*	13	1	-21	8	-6
CC1=NN(C(C#N)c2c(C)nn(Cc3ccccc3)c2C)C(C)(C)C1 (centres undefined)	-3	2	57*	6	-1	-3
CCOC(=O)c1cnc2c(cnn2C)c1NCCC#N	-8	3	7	-27	-3	2
Cc1ccc(NC(=O)CO/N=C(\N)c2ccccc2)cc1C	89*	-8	-8	7	-12	-15
O=C(c1cccs1)N1CC=C(c2ccccc2)CC1	-33	-27	73*	-33	-106	-8
Cc1coc(NC(=O)CSc2nc(-c3ccc(Cl)cc3)cc(C(F)(F)F)c2C#N)n1	8	22	-58	-13	60*	-8
Cc1ccc(-c2nnc(Sc3nc4ccccc4o3)c3ccccc23)cc1	1	-28	3	-15	-48	35
Cc1ccnc(NCc2cc(Cl)cc(Cl)c2O)c1	7	.	-4	5	10	-3

Compound activity: PubChem BioAssay, several laboratories
